By AC50 is commonly meant the concentration giving half of the maximal activity seen.

The results in this text go back to PubChem BioAssay (EPA / NIEHS).

Results filed as inconclusive are left out. Activity calls are given as the source filed them. The calls were made as follows: active = hit-call score of the fitted dose curve at least 0.9, where 1 is the maximum; inconclusive = response in the unintended direction; inactive = score below 0.9.

The target of assay [1] is rat Corticotropin Releasing Factor Receptor (CRF), Crhr1 (gene 58959) (UniProt P35353). Put plainly: NVS_GPCR_rCRF: NovaScreen (NVS) G Protein-Coupled Receptor Assay for rat Corticotropin Releasing Factor Receptor (CRF) (AID 2283300). In outline: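 Single-concentration (25 uM, duplicate) radioligand binding on rat cortical membrane preparations, counted by scintillation after 2 h. Activity scored as signal loss relative to DMSO negative control.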

The target of assay [2] is rat Somatostatin Receptor (SST), Sstr1 (gene 25033) (UniProt P28646). Put plainly: NVS_GPCR_rSST: NovaScreen (NVS) G Protein-Coupled Receptor Assay for rat Somatostatin Receptor (SST) (AID 2283314). In outline:
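Single-concentration duplicate screen (25 uM), then concentration-response up to 50 uM for chemicals passing a threshold such as 30% inhibition. Membranes came from rat forebrain. Binding was measured 1 h post-dose by filter radiodetection and scintillation, relative to DMSO.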

For assay [3], the target named is rat Opioid Receptor, Non-selective Binding, Oprm1 (gene 25601) (UniProt P33535). Put plainly: NVS_GPCR_rOpiate_NonSelective: NovaScreen (NVS) G Protein-Coupled Receptor Assay for rat Opioid Receptor, Non-selective Binding (AID 2283318). The procedure, abridged:
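Filter-based radioligand displacement using rat forebrain membrane preparations, measured 1.5 h post-dosing. Single-concentration duplicate screen at 25 uM, follow-up in concentration series; activity taken as signal loss relative to DMSO.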

For assay [4], the target named is rat Neurotensin Receptor (NTS), Ntsr1 (gene 366274) (UniProt P20789). Briefly: NVS_GPCR_rNTS: NovaScreen (NVS) G Protein-Coupled Receptor Assay for rat Neurotensin Receptor (NTS) (AID 2283308). The procedure, abridged:
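Single-point duplicates at 25 uM, then concentration series to 50 uM max for hits, measured radioligand displacement on rat forebrain membrane preparations. Bound label counted by filtration scintillation at 1 h; signal loss relative to DMSO fitted.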

Assay [5] has as its target rat Gamma-Aminobutyric Acid Type B Receptor (GABBR), Gabbr1 (gene 81657) (UniProt Q9Z0U4). Briefly: NVS_GPCR_rGABBR: NovaScreen (NVS) G Protein-Coupled Receptor Assay for rat Gamma-Aminobutyric Acid Type B Receptor (GABBR) (AID 2283301). In outline:
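Rat cortical membrane preparation, competitive radioligand binding for 1 h with filtration and scintillation readout. Actives from duplicate single-point 25 uM screening proceeded to concentration series with 50 uM top concentration.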

The target in assay [6] is rat Histamine Receptor (H3), Hrh3 (gene 85268) (UniProt Q9QYN8). Briefly: NVS_GPCR_rH3: NovaScreen (NVS) G Protein-Coupled Receptor Assay for rat Histamine Receptor (H3) (AID 2283303). In outline:
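Filter-binding radioligand competition on rat forebrain membranes, 1 h incubation; compounds screened at 25 µM in duplicate and followed in concentration series to 50 µM, loss of bound signal vs DMSO.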

The target of assay [7] is rat Vasopressin 1 Receptor (V1), Avpr1a (gene 25107) (UniProt P30560). Briefly: NVS_GPCR_rV1: NovaScreen (NVS) G Protein-Coupled Receptor Assay for rat Vasopressin 1 Receptor (V1) (AID 2283316). In outline: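 Concentration-response up to 50 uM for chemicals passing a threshold such as 30% inhibition in an initial duplicate 25 uM screen. Displacement of radioligand from rat liver membranes measured after 1.5 h by filtration and scintillation.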

For assay [8], the target named is rat Adrenergic, Alpha 1A Receptor (Adra1A), Adra1a (gene 29412) (UniProt P43140). Put plainly: NVS_GPCR_rAdra1A: NovaScreen (NVS) G Protein-Coupled Receptor Assay for rat Adrenergic, Alpha 1A Receptor (Adra1A) (AID 2283296). The procedure, abridged: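 Filter radiodetection after 1 h competitive binding on CEC-pretreated rat cortical membranes. Duplicate single-point screening at 25 uM; active chemicals retested across concentration series.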

In assay [9] the target is rat Neurokinin-1 Receptor (NK1), Tacr1 (gene 24807) (UniProt P14600). Briefly: NVS_GPCR_rNK1: NovaScreen (NVS) G Protein-Coupled Receptor Assay for rat Neurokinin-1 Receptor (NK1) (AID 2283309). In outline: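 Competitive radioligand binding to NK1 in rat submaxillary membranes, 1 h incubation, filtration and scintillation read-out. Compounds first screened at 25 uM in duplicate, then concentration-response for actives; signal loss relative to DMSO.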

In assay [10] the test system is rat Adrenergic, Alpha 1B Receptor (Adra1B), gene 24173. Put plainly: NVS_GPCR_rAdra1B: NovaScreen (NVS) G Protein-Coupled Receptor Assay for rat Adrenergic, Alpha 1B Receptor (Adra1B) (AID 2283297). The procedure, abridged:
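Filter-binding radioligand competition on membranes from rat liver, read after 1 h by scintillation counting. Single-concentration duplicate screen at 25 uM, followed by concentration-response on actives, normalised to DMSO.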

Assay [11] concerns the target rat Adrenergic Receptor, Beta (Adrb), Non-selective Binding, Adrb1 (gene 24925) (UniProt P18090). Put plainly: NVS_GPCR_rAdrb_NonSelective: NovaScreen (NVS) G Protein-Coupled Receptor Assay for rat Adrenergic Receptor, Beta (Adrb), Non-selective Binding (AID 2283298). In outline: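 Rat cortical membranes incubated 1 h with beta-adrenergic radioligand and test chemical; bound ligand measured by filtration and scintillation counting. Screen at 25 uM duplicate, then concentration series with 50 uM maximum; loss of signal versus DMSO.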

The target of assay [12] is rat Adrenergic Receptor, Alpha 2 (Adra2), Non-selective Binding, Adra2a (gene 25083) (UniProt P22909). Briefly: NVS_GPCR_rAdra2_NonSelective: NovaScreen (NVS) G Protein-Coupled Receptor Assay for rat Adrenergic Receptor, Alpha 2 (Adra2), Non-selective Binding (AID 2283299). In outline: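 Filter-based scintillation counting of radioligand binding to rat cortical membrane receptors, measured 1.25 hours post-dosing; loss of signal versus DMSO indicates displacement. Initial single-concentration duplicate at 25 uM, then concentration series.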

Assay [13] concerns the target Metabotropic glutamate receptor 1 (Rattus norvegicus) (UniProt P23385). Briefly: NVS_GPCR_rmMGluR1: NovaScreen (NVS) G Protein-Coupled Receptor Assay for rat Glutamate Metabotropic Receptor 1 (MGluR1) (AID 2283305). The procedure, abridged: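 Binding to native receptor from rat cerebellum extract, measured as displacement of a radioligand (scintillation counting, filter separation) after 1 hour. Compounds tested at 25 uM in duplicate, then titrated to a 50 uM maximum.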

The target in assay [14] is Adra2b (gene 24174) (UniProt P19328). Put plainly: NVS_GPCR_rmAdra2B: NovaScreen (NVS) G Protein-Coupled Receptor Assay for hybird cells Adrenergic, Alpha 2B Receptor (Adra2B) (AID 2283306). The procedure, abridged:
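Compounds screened first at 25 uM in duplicate, with actives followed up in concentration-response; specific radioligand displacement from hybrid neuroglioma/blastoma cell membrane preparations measured by filter scintillation counting after 1 h, normalized to DMSO.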

Assay [15] deals with Voltage-dependent N-type calcium channel subunit alpha-1B (Rattus norvegicus) (UniProt Q02294). Briefly: NVS_IC_rCaChN: NovaScreen (NVS) Ion Channel Assay for rat Calcium Channel, Type N (CaChN) (AID 2283317).
Assay [16] addresses human Neonicotinoid receptor (NNR), CHRNA2 (gene 1135) (UniProt Q15822). Put plainly: NVS_LGIC_hNNR_NBungSens: NovaScreen (NVS) Ligand-Gated Ion Channel Assay for human Neonicotinoid receptor (NNR) (AID 2283313). In outline:
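Compounds first screened in duplicate at 25 uM, then actives re-tested in single-replicate dose series up to 50 uM. Binding measured as displacement of specific radioligand from neuroblastoma membrane receptors after 2 h, scintillation read on filters.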

The target in assay [17] is rat Serotonin, 5-Hydroxytryptamine Receptor (5HT), Non-Selective Binding, Htr1a (gene 24473) (UniProt P19327). Briefly: NVS_GPCR_r5HT_NonSelective: NovaScreen (NVS) G Protein-Coupled Receptor Assay for rat Serotonin, 5-Hydroxytryptamine Receptor (5HT), Non-Selective Binding (AID 2283295). The procedure, abridged:
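Rat cortex membrane preparation incubated 1 h with radioligand and test chemical; bound radioactivity counted after filtration. Screening began in duplicate at 25 uM with concentration-series follow-up; fitting relative to DMSO.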

Assay [18] has as its target rat Neurokinin-3 Receptor (NK3), Tacr3 (gene 24808) (UniProt P16177). Put plainly: NVS_GPCR_rNK3: NovaScreen (NVS) G Protein-Coupled Receptor Assay for rat Neurokinin-3 Receptor (NK3) (AID 2283310). In outline:
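Filter-based radioligand displacement on rat cortex membrane preparations, read by scintillation 2 h post-dose. Chemicals first tested in duplicate at 25 uM; actives followed up in concentration series with a 50 uM maximum.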

Assay [19] has as its target rat Opioid Receptor, Non-selective Sodium (Na+) Binding, Oprm1 (gene 25601) (UniProt P33535). Briefly: NVS_GPCR_rOpiate_NonSelectiveNa: NovaScreen (NVS) G Protein-Coupled Receptor Assay for rat Opioid Receptor, Non-selective Sodium (Na+) Binding (AID 2283311). In outline: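 Filtration radioligand binding on rat forebrain membrane preparations, read 1.5 h after dosing. Single-concentration 25 µM primary screen in duplicate, followed by singleton concentration series to 50 µM max for actives; DMSO baseline.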

Chain of rat Neurokinin-1 Receptor (NK1), Tacr1 (gene 24807) (P14600 whole entry, looked up): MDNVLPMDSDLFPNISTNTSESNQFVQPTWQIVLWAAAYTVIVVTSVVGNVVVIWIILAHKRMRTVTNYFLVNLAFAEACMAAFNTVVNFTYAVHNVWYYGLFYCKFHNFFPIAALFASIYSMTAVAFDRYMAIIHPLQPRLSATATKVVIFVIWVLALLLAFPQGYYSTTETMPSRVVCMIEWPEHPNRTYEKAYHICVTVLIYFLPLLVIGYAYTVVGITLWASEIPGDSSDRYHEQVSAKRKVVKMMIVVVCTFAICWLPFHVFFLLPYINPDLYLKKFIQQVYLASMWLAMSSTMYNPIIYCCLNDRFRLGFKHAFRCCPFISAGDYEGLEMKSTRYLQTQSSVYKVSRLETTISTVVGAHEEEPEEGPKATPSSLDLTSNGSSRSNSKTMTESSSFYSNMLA
Chain of rat Neurotensin Receptor (NTS), Ntsr1 (gene 366274) (P20789 whole entry, looked up): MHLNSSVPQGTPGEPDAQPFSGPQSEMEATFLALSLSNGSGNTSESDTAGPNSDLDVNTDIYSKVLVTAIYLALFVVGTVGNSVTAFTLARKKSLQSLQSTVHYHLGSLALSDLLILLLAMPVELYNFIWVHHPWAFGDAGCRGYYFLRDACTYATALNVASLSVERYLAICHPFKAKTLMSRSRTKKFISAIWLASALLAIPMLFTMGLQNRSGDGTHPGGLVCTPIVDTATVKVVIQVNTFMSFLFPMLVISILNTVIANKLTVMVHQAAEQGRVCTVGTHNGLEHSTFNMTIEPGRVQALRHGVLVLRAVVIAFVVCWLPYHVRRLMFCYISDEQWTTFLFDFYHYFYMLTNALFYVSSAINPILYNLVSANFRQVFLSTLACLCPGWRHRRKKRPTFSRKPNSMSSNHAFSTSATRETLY
Chain of rat Adrenergic Receptor, Alpha 2 (Adra2), Non-selective Binding, Adra2a (gene 25083) (P22909 whole entry, looked up): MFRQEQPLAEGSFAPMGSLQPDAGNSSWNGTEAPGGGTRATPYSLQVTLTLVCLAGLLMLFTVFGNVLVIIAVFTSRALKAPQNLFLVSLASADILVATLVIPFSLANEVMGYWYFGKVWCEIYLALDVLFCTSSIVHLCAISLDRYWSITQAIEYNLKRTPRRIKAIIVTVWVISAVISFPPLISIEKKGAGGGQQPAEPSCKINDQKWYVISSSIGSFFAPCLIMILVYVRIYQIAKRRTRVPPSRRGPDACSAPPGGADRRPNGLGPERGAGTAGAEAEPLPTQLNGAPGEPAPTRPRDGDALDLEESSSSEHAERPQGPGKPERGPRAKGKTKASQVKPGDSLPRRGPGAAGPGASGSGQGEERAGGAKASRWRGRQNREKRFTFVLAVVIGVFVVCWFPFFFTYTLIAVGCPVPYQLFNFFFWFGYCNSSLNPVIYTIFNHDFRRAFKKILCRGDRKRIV
Chain of Adra2b (gene 24174) (P19328 whole entry, looked up): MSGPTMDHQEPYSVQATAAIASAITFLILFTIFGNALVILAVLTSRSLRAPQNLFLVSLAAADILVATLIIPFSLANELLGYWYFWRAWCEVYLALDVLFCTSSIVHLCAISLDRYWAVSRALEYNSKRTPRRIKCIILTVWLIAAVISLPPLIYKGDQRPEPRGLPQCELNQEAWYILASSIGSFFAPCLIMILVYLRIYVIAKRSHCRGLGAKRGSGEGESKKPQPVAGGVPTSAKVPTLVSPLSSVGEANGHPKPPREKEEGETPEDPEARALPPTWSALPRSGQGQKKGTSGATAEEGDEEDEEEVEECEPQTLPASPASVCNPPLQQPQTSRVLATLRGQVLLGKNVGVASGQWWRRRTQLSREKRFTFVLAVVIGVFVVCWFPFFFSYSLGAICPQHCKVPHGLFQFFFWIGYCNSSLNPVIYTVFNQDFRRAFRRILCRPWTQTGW
Chain of rat Serotonin, 5-Hydroxytryptamine Receptor (5HT), Non-Selective Binding, Htr1a (gene 24473) (P19327 whole entry, looked up): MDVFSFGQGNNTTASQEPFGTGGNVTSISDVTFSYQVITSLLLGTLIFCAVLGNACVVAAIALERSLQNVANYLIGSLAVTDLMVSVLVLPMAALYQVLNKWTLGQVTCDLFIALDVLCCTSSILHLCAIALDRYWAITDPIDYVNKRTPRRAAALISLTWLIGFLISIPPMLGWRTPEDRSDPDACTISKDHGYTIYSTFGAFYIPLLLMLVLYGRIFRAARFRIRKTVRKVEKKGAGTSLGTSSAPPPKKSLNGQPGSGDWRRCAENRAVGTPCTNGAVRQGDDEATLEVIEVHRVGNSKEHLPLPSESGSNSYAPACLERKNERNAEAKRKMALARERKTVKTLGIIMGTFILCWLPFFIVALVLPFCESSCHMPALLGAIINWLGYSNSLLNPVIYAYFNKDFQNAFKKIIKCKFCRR
Chain of rat Corticotropin Releasing Factor Receptor (CRF), Crhr1 (gene 58959) (P35353 whole entry, looked up): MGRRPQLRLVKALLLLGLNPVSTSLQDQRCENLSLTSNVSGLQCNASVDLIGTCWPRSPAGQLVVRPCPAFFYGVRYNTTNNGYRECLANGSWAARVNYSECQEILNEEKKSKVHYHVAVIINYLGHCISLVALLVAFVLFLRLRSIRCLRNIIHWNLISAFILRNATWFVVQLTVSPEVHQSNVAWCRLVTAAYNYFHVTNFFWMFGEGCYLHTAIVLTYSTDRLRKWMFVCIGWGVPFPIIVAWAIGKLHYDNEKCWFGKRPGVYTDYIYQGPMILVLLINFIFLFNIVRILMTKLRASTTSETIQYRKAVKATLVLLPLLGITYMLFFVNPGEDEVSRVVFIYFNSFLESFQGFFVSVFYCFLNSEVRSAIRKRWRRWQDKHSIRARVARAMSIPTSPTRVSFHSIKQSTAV
Chain of rat Somatostatin Receptor (SST), Sstr1 (gene 25033) (P28646 whole entry, looked up): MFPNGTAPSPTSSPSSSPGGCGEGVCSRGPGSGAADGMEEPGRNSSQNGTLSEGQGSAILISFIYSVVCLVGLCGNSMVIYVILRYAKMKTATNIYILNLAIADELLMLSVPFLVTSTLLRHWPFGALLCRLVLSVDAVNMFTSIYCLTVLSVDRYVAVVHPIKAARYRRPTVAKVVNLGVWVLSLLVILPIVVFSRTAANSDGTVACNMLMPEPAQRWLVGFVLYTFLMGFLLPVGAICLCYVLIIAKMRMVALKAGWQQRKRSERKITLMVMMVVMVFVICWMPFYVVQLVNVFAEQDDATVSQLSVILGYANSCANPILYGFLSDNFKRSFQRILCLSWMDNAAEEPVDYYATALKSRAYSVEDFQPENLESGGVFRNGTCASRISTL
Chain of rat Vasopressin 1 Receptor (V1), Avpr1a (gene 25107) (P30560 whole entry, looked up): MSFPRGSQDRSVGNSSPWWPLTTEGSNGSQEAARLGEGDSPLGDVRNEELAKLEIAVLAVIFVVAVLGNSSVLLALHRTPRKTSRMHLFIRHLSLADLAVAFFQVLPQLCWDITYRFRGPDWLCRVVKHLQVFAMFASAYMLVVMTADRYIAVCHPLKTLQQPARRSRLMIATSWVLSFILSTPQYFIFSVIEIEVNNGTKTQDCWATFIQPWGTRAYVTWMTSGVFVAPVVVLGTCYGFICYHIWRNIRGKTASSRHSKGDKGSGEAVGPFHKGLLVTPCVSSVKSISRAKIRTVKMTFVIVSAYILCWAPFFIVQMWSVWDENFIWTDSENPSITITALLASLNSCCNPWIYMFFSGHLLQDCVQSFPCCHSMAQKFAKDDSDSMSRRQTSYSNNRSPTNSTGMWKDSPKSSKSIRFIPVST
Chain of rat Opioid Receptor, Non-selective Binding, Oprm1 (gene 25601) (P33535 whole entry, looked up): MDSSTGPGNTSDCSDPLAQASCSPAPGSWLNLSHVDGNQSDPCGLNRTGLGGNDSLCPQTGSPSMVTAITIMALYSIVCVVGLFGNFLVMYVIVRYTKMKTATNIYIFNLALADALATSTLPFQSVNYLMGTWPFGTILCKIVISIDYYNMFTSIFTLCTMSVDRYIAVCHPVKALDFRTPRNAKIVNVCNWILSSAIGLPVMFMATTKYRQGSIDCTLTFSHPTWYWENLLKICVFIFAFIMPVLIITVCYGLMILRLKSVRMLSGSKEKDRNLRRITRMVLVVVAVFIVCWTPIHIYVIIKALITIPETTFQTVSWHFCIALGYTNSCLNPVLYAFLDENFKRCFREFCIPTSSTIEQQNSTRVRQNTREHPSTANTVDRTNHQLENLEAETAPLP
Chain of rat Adrenergic, Alpha 1A Receptor (Adra1A), Adra1a (gene 29412) (P43140 whole entry, looked up): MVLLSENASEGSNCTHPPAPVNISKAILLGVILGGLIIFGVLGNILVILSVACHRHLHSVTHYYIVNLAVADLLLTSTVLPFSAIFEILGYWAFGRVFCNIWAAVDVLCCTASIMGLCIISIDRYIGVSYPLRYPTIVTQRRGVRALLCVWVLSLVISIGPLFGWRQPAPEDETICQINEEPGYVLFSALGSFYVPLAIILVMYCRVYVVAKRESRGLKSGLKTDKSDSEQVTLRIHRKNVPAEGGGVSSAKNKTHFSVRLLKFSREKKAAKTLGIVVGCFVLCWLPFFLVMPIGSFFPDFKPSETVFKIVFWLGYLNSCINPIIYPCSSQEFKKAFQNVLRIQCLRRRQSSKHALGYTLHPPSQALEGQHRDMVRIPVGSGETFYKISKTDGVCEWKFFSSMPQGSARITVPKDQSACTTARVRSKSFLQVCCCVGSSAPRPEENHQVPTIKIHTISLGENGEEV
Chain of rat Adrenergic Receptor, Beta (Adrb), Non-selective Binding, Adrb1 (gene 24925) (P18090 whole entry, looked up): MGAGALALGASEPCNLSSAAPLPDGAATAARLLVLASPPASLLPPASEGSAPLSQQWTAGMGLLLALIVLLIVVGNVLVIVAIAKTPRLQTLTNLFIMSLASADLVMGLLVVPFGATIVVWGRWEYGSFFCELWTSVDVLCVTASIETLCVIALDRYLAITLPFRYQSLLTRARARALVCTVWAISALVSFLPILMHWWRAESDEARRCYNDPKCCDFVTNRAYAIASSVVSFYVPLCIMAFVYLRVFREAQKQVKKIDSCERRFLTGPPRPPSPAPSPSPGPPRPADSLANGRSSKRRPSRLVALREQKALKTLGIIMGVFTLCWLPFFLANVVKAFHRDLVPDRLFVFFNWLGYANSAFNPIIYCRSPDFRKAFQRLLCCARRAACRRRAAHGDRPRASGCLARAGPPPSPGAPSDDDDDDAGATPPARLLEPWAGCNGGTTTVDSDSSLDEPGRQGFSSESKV

On to `CC(C)=CC1C(C(=O)OCN2C(=O)C3=C(CCCC3)C2=O)C1(C)C` (configuration not stated), for which the molecule was classed as inactive in assay [1], in [2] and in assay [3].

On to `C=C(C)[C@H]1Cc2c(ccc3c2O[C@@H]2COc4cc(OC)c(OC)cc4[C@@H]2C3=O)O1`, for which, in assay [4], the molecule was classed as inactive.

Turning to `CCOP(=S)(OCC)Oc1cc(C)nc(C(C)C)n1`, the molecule was classed as inactive in assay [4].

With `Cc1cc(C2CC2)nc(Nc2ccccc2)n1`, the result in assay [1] and in [5] was inactive.

With `N#CSCSC#N`, the AC50 in [6] is 9.77 µM (active); in [7] it was 2.01 µM (active). Also, in assay [2], the molecule was classed as inactive.

Turning to `CC1=NNC(=O)N(/N=C/c2cccnc2)C1`, the result in assay [4] was inactive.

Regarding `COP(=O)(OC)OC(Br)C(Cl)(Cl)Br` (configuration not stated), the AC50 in assay [6] was 5.79 µM (active).

Consider `CSC1=N[C@@](C)(c2ccccc2)C(=O)N1Nc1ccccc1`, for which the result in [8] and in [9] was inactive.

As to `C#CC(C)(C)NC(=O)c1cc(Cl)cc(Cl)c1`, in assay [1], the result was inactive.

For the molecule `CC[C@H](C)[C@H]1O[C@]2(C=C[C@@H]1C)C[C@@H]1C[C@@H](C/C=C(\C)[C@@H](O[C@H]3C[C@H](OC)[C@@H](O[C@H]4C[C@H](OC)[C@@H](NC)[C@H](C)O4)[C@H](C)O3)[C@@H](C)/C=C/C=C3\CO[C@@H]4[C@H](O)C(C)=C[C@@H](C(=O)O1)[C@]34O)O2`, the AC50 in [10] was 33.1 µM (active); in assay [12] it was 11.5 µM (active); in [13], 12.7 µM (active); in assay [14], 34.8 µM (active); in [9], 30.6 µM (active); in assay [2] it was 2.49 µM (active). The call in assay [11], in assay [15] and in assay [3] was inactive.

As for `S=C1NCCN1`, the molecule was called inactive in [12], in assay [4] and in assay [16].

In the case of `CCOP(=S)(Oc1cnc(C(C)(C)C)nc1)OC(C)C` (configuration not stated), in [12], the outcome was inactive.

`CC(C)[C@H](C(=O)O[C@H](C#N)c1cccc(Oc2ccccc2)c1)c1ccc(Cl)cc1`: in [12], the result was inactive.

As to `CCC(=O)Nc1ccc(Cl)c(Cl)c1`, in [17], the AC50 is 34.6 µM (active). Besides, the outcome in assay [14] was inactive.

Consider `C[Si](Cn1cncn1)(c1ccc(F)cc1)c1ccc(F)cc1`, for which the AC50 is 16.9 µM (active) in assay [8], 19.1 µM (active) in [10] and 25 µM (active) in assay [14]. For the same molecule, the molecule was classed as inactive in assay [9], in assay [18] and in assay [3].

Turning to `COP(=O)(NC(C)=O)SC` (configuration not stated), in assay [5], the outcome was inactive.

Consider `Nc1c(Cl)cc([N+](=O)[O-])cc1Cl`, for which the call in assay [1] was inactive.

As to `CCOC(=O)COc1cc(-c2nn(C)c(OC(F)F)c2Cl)c(F)cc1Cl`, in [17], the call was inactive.

Take `COc1cc(OC)nc(Sc2cccc(Cl)c2C(=O)O)n1`: in assay [17], the result was inactive.

For the molecule `FC(F)C(F)(F)OCC(Cn1cncn1)c1ccc(Cl)cc1Cl` (configuration not stated), the molecule was called inactive in assay [11] and in assay [9].

`COc1ccc(C(=CC(=O)N2CCOCC2)c2ccc(Cl)cc2)cc1OC`: the results for the AC50 in assay [14] and in assay [7] were 11.7 µM (active) and 6.22 µM (active), respectively. For the same molecule, the call in assay [9], in [19] and in assay [3] was inactive.

Turning to `CCOP(=O)(OCC)Oc1cc(C)nc(C(C)C)n1`, in [4], the result was inactive.

Consider `CCCCSP(=O)(SCCCC)SCCCC`, for which, in assay [4], the call was inactive.

Consider `COc1cccc(C(=O)NN(C(=O)c2cc(C)cc(C)c2)C(C)(C)C)c1C`, for which, in [7], the AC50 was 0.491 µM (active).

In the case of `CON=C(C(=O)OC)c1ccccc1CON=C(C)c1cccc(C(F)(F)F)c1`, the AC50 in assay [7] is 11.1 µM (active).
